# Results as given in publication PMC7862700, “An all-to-all approach to the identification of sequence-specific readers for epigenetic DNA modifications on cytosine”.
# Tests used:
# Experiment in all cases: DAPPL (digital affinity profiling via proximity ligation, sequencing); 10 mM Tris-HCl pH 7.5, 50 mM NaCl, 1 mM DTT, 4% glycerol, room temperature, 30 min; GST-TFs on glutathione beads, 16-mer random dsDNA library, 0.1% formaldehyde crosslink after washing; high values mean tight binding
# FLI1 = target: T1, FLI1 (Homo sapiens, UniProt Q01543 1-452); conditions: protein: recombinant; tags: N-terminal GST; dsDNA, one strand shown
# T1 sequence: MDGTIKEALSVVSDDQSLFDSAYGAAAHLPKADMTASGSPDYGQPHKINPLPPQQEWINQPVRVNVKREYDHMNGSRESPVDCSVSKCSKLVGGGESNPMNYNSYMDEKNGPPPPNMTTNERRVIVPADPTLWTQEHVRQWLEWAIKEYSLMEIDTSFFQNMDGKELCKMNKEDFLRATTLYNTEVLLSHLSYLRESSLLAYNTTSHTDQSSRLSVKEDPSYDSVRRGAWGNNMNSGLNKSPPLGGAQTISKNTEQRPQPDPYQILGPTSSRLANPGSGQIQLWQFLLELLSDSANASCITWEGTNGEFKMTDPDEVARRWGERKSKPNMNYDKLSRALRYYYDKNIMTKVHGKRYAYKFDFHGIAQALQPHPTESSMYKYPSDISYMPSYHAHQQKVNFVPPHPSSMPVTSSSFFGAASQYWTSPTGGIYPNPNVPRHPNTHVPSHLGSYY
# Method in brief: (§1)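 Beads coated with glutathione captured GST-fused human transcription factors that had been expressed in yeast, and the factors were then given DNA barcodes and pooled with a tag-only sample. The pools were incubated with 200 nmole of a random double-stranded 16-mer DNA library in Tris/NaCl/DTT/glycerol buffer for 30 min at room temperature, washed, crosslinked with 0.1% formaldehyde and proximity-ligated with BsaI/T4 ligase at 37 °C for 1 h. PCR amplification and Illumina NextSeq500 sequencing came last. Binding signal is each hexamer's read frequency for a factor divided by its frequency for the tag-only sample.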
# ELK1 = target: T2, ELK1 (Homo sapiens, UniProt P19419 1-428); conditions: protein: recombinant; tags: N-terminal GST; dsDNA, one strand shown
# T2 sequence: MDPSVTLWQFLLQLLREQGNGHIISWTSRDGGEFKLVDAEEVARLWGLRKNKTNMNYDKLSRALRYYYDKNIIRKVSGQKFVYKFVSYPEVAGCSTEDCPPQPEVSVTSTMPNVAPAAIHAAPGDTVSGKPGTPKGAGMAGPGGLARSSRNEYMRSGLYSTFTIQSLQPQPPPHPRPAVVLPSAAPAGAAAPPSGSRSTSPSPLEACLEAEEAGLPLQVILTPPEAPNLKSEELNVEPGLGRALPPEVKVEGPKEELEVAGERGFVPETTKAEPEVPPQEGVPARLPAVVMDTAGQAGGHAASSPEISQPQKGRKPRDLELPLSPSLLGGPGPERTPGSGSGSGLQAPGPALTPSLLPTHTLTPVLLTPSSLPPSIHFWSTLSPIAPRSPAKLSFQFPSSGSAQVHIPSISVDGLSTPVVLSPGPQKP
# Method in brief: as §1
# GABPA = target: T3, GABPA (Homo sapiens, UniProt Q06546 1-454); conditions: protein: recombinant; tags: N-terminal GST; dsDNA, one strand shown
# T3 sequence: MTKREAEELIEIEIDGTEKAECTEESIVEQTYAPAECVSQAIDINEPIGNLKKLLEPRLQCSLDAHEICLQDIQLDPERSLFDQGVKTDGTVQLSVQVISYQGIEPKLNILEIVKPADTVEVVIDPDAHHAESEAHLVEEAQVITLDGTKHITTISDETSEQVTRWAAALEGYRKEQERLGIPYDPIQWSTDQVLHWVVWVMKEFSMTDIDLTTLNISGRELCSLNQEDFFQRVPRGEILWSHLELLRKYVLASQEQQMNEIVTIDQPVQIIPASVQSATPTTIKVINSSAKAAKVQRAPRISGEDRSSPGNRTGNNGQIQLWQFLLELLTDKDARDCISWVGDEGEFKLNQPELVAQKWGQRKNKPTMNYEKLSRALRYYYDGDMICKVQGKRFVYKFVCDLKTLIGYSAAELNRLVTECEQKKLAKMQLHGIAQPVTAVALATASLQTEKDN
# Method in brief: as §1
# ERG = target: T4, ERG (Homo sapiens, UniProt P11308 1-479); conditions: protein: recombinant; tags: N-terminal GST; dsDNA, one strand shown
# T4 sequence: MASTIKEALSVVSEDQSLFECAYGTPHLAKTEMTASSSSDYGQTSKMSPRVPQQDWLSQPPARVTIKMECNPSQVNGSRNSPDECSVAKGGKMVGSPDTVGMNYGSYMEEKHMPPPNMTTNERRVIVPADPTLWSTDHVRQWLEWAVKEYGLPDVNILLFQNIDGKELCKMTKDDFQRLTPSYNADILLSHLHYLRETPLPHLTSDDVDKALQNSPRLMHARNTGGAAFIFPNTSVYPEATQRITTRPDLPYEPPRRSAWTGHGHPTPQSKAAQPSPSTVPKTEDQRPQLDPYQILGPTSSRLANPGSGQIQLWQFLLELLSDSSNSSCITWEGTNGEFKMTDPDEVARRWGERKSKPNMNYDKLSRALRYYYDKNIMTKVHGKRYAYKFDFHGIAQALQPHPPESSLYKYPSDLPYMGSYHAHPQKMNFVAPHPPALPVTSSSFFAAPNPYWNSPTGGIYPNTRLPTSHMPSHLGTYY
# Method in brief: as §1
# ELF1 = ELF1 (Homo sapiens, UniProt P32519 1-619); conditions: protein: recombinant; tags: N-terminal GST; dsDNA, one strand shown
# Method in brief: as §1
# EHF = target: T5, EHF (Homo sapiens, UniProt Q9NZC4 1-300); conditions: protein: recombinant; tags: N-terminal GST; dsDNA, one strand shown
# T5 sequence: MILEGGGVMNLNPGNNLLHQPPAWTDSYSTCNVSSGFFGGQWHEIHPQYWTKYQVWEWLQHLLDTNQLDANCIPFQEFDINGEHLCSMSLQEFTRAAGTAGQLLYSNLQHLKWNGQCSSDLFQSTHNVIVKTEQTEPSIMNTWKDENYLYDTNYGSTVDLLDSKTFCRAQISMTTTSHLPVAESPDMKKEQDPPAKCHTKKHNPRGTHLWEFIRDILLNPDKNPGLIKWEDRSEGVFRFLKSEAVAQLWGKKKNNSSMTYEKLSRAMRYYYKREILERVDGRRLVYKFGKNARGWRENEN
# Method in brief: as §1
# SPI1 = SPI1 (Homo sapiens, UniProt P17947 1-270); conditions: protein: recombinant; tags: N-terminal GST; dsDNA, one strand shown
# Method in brief: as §1
# SPIB = SPIB (Homo sapiens, UniProt Q01892 1-262); conditions: protein: recombinant; tags: N-terminal GST; dsDNA, one strand shown
# Method in brief: as §1
# ELK3 = target: T6, ELK3 (Homo sapiens, UniProt P41970 1-407); conditions: protein: recombinant; tags: N-terminal GST; dsDNA, one strand shown
# T6 sequence: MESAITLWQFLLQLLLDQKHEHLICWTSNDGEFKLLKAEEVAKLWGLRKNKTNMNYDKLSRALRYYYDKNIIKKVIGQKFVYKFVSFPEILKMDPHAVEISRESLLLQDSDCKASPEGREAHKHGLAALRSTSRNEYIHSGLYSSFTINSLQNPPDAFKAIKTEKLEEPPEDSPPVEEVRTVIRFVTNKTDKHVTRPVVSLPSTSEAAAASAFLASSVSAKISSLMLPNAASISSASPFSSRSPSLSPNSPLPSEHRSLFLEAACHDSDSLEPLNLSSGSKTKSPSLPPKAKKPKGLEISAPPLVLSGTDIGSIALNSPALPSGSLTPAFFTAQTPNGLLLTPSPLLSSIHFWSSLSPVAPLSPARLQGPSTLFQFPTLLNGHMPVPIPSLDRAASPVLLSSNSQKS
# Method in brief: as §1
# FEV = target: T7, FEV (Homo sapiens, UniProt Q99581 1-238); conditions: protein: recombinant; tags: N-terminal GST; dsDNA, one strand shown
# T7 sequence: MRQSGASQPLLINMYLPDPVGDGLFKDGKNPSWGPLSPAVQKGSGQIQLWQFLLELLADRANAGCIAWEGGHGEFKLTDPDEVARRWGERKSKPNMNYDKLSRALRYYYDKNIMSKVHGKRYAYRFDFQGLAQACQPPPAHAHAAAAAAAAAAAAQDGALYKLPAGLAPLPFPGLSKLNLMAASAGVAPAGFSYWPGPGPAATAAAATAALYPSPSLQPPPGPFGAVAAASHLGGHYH
# Method in brief: as §1
# ETV5 = ETV5 (Homo sapiens, UniProt P41161 1-510); conditions: protein: recombinant; tags: N-terminal GST; dsDNA, one strand shown
# Method in brief: as §1
# HSF1 = HSF1 (Homo sapiens, UniProt Q00613 1-529); conditions: protein: recombinant; tags: N-terminal GST; chain copies: 3; dsDNA, one strand shown
# Method in brief: as §1
# SPIC = target: T8, SPIC (Homo sapiens, UniProt Q8N5J4 1-248); conditions: protein: recombinant; tags: N-terminal GST; dsDNA, one strand shown
# T8 sequence: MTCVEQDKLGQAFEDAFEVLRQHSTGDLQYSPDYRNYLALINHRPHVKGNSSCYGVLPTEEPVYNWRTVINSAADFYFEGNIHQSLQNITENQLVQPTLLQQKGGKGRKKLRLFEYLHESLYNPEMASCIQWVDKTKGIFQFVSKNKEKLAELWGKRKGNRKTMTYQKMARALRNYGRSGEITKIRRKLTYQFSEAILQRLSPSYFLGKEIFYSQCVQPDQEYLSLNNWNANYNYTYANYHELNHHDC
# Method in brief: as §1
# ELF4 = ELF4 (Homo sapiens, UniProt Q99607 1-663); conditions: protein: recombinant; tags: N-terminal GST; dsDNA, one strand shown
# Method in brief: as §1
# ELK4 = target: T9, ELK4 (Homo sapiens, UniProt P28324-2 1-405); conditions: protein: recombinant; tags: N-terminal GST; dsDNA, one strand shown
# T9 sequence: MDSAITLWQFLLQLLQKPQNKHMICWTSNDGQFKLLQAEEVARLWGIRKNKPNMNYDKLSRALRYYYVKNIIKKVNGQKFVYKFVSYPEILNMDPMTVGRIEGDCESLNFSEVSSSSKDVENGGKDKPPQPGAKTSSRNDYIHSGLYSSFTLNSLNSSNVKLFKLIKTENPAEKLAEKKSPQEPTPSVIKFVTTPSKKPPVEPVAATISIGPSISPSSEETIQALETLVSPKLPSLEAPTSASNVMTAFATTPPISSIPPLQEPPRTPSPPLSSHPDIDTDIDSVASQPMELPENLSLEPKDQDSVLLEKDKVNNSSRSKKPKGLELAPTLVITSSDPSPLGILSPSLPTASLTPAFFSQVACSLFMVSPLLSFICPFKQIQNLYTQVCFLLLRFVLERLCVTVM
# Method in brief: as §1
# ETV2 = target: T10, ETV2 (Homo sapiens, UniProt O00321 1-342); conditions: protein: recombinant; tags: N-terminal GST; dsDNA, one strand shown
# T10 sequence: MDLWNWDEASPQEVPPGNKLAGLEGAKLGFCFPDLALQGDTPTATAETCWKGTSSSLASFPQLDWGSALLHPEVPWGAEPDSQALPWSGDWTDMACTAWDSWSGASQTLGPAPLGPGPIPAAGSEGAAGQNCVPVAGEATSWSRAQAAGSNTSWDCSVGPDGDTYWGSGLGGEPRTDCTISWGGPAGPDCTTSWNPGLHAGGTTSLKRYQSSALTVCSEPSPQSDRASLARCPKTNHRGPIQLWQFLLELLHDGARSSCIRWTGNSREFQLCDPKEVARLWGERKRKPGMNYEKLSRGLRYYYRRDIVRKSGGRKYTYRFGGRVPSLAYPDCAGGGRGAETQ
# Method in brief: as §1
# ELF3 = target: T11, ELF3 (Homo sapiens, UniProt P78545 1-371); conditions: protein: recombinant; tags: N-terminal GST; dsDNA, one strand shown
# T11 sequence: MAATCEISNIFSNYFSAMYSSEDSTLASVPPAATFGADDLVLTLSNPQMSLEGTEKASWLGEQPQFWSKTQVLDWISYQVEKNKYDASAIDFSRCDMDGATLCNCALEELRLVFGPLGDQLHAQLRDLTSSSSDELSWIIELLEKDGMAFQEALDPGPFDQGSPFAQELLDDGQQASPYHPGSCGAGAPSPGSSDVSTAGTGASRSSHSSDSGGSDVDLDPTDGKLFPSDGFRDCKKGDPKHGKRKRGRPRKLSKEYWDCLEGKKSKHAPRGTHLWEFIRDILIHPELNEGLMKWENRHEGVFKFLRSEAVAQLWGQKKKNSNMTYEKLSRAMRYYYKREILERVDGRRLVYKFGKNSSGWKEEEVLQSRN
# Method in brief: as §1
# CRX = CRX (Homo sapiens, UniProt O43186 1-299); conditions: protein: recombinant; tags: N-terminal GST; dsDNA, one strand shown
# Method in brief: as §1
# ETV1 = ETV1 (Homo sapiens, UniProt P50549 1-477); conditions: protein: recombinant; tags: N-terminal GST; dsDNA, one strand shown
# Method in brief: as §1
# ETV5, sequence (P41161 whole entry): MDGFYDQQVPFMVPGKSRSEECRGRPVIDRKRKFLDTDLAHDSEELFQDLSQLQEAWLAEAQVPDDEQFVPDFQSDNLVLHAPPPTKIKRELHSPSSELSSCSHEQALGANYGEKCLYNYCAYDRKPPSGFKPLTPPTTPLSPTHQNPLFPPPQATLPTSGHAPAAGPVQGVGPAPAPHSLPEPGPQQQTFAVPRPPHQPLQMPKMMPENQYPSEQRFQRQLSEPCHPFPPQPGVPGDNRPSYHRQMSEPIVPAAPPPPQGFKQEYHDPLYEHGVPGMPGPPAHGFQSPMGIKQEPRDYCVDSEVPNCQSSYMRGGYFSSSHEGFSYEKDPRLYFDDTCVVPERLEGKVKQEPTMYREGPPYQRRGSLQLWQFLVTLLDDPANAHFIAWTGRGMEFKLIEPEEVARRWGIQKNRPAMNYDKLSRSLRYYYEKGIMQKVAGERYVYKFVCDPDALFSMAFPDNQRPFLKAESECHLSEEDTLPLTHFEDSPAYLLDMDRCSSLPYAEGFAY
# SPIB, sequence (Q01892 whole entry): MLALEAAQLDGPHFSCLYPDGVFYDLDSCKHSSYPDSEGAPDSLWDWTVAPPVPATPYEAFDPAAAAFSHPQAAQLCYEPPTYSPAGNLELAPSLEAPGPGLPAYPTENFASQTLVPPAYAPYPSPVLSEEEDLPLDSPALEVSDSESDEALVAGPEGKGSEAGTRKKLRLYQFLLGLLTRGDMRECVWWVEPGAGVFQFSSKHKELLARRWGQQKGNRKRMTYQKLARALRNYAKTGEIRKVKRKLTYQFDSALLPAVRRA
# ETV1, sequence (P50549 whole entry): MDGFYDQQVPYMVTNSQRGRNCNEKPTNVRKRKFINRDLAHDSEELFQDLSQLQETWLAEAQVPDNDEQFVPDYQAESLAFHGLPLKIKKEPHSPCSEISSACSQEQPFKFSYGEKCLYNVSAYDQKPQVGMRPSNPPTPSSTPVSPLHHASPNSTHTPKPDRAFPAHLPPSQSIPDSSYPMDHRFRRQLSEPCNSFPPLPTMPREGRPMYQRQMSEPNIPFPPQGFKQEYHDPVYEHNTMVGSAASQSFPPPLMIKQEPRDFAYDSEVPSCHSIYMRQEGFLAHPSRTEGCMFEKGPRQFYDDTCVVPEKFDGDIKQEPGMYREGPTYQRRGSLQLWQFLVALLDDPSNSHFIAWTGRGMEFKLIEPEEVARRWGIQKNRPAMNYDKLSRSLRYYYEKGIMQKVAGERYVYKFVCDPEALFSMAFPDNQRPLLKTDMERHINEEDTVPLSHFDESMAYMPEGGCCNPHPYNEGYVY
# HSF1, sequence (Q00613 whole entry): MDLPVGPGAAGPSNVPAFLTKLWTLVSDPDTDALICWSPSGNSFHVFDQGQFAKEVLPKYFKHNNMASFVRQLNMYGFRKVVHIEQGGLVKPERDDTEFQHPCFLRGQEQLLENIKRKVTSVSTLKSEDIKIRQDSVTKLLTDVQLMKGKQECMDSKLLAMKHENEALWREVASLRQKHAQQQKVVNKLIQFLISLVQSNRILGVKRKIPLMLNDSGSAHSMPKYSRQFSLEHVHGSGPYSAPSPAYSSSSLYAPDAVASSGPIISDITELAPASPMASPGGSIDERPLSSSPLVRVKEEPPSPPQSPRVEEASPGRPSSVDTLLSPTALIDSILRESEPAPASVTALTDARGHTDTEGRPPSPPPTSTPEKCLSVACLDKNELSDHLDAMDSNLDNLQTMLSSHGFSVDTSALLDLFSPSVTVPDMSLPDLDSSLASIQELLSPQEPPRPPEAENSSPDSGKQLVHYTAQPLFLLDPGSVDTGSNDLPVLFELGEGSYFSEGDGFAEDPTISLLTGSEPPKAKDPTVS
# CRX, sequence (O43186 whole entry): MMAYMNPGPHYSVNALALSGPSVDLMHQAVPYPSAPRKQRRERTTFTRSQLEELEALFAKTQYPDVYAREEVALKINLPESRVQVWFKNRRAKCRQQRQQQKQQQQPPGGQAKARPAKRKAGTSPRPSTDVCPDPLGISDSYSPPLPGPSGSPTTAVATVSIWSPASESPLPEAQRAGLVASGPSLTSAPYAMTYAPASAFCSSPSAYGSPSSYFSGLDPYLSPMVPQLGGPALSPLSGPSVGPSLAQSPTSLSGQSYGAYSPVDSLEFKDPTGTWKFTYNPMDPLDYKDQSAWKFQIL
# ELF4, sequence (Q99607 whole entry): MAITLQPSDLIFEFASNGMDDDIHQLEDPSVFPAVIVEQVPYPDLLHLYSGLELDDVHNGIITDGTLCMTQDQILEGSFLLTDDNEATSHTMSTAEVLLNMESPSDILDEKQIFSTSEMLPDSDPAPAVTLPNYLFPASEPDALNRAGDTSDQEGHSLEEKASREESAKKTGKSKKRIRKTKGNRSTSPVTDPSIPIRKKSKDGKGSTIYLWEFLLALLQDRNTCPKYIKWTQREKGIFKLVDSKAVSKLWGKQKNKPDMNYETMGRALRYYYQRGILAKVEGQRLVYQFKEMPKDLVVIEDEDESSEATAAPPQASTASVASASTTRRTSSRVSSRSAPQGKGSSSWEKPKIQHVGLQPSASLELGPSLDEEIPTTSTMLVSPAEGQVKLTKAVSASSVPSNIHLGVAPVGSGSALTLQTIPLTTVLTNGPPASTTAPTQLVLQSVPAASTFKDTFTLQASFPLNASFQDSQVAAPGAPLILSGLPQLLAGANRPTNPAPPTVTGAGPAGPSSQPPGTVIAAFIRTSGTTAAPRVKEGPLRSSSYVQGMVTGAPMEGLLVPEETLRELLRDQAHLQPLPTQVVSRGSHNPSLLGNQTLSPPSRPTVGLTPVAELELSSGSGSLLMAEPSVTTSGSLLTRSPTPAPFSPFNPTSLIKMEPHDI
# ELF1, sequence (P32519 whole entry): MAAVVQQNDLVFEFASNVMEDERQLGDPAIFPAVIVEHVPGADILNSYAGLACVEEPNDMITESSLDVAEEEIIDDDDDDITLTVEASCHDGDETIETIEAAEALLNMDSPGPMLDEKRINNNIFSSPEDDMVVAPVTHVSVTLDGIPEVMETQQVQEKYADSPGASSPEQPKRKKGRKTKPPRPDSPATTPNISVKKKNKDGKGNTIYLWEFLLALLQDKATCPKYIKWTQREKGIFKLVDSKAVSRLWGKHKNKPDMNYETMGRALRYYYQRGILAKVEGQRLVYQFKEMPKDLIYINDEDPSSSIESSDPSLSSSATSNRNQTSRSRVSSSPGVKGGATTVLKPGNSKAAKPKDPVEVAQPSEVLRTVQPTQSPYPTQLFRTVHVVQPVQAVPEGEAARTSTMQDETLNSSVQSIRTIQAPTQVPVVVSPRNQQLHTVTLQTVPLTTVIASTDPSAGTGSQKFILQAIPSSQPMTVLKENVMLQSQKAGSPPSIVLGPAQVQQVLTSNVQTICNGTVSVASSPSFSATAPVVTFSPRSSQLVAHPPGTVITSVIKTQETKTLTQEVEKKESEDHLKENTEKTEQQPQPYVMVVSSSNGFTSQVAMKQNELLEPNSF
sequence,measurement,setting,value
TCTCGG,binding signal,FLI1,"1.69 fold enrichment (6-mer frequency, TF over GST control)"
same,binding signal,ELK1,"1.41 fold enrichment (6-mer frequency, TF over GST control)"
same,binding signal,GABPA,"1.5 fold enrichment (6-mer frequency, TF over GST control)"
same,binding signal,ERG,"1.38 fold enrichment (6-mer frequency, TF over GST control)"
same,binding signal,ELF1,"1.46 fold enrichment (6-mer frequency, TF over GST control)"
same,binding signal,EHF,"1.29 fold enrichment (6-mer frequency, TF over GST control)"
same,binding signal,SPI1,"1.52 fold enrichment (6-mer frequency, TF over GST control)"
same,binding signal,SPIB,"1.44 fold enrichment (6-mer frequency, TF over GST control)"
same,binding signal,ELK3,"1.42 fold enrichment (6-mer frequency, TF over GST control)"
same,binding signal,FEV,"1.31 fold enrichment (6-mer frequency, TF over GST control)"
same,binding signal,ETV5,"1.41 fold enrichment (6-mer frequency, TF over GST control)"
same,binding signal,HSF1,"1.89 fold enrichment (6-mer frequency, TF over GST control)"
same,binding signal,SPIC,"1.1 fold enrichment (6-mer frequency, TF over GST control)"
same,binding signal,ELF4,"1.4 fold enrichment (6-mer frequency, TF over GST control)"
same,binding signal,ELK4,"1.38 fold enrichment (6-mer frequency, TF over GST control)"
same,binding signal,ETV2,"1.48 fold enrichment (6-mer frequency, TF over GST control)"
same,binding signal,ELF3,"1.33 fold enrichment (6-mer frequency, TF over GST control)"
same,binding signal,CRX,"1.44 fold enrichment (6-mer frequency, TF over GST control)"
same,binding signal,ETV1,"1.38 fold enrichment (6-mer frequency, TF over GST control)"
